ClpP mod: qHTS Assay for Activators of ClpP | purified B. subtilis ClpP, FRET peptide cleavage, 20 min | Potency, µM (doses to about 57.5 µM), without a hit: at the top dose activity change, negative = active | 340,000 compounds, 1.9% hits | AID 651965, 2013; active = well fitted falling curve with a large enough effect; inconclusive = small, poorly fitted or top-dose-only effect; inactive = no such curve, though single readings can be large or run the other way; also: potency is read from the fitted curve at half-maximal effect; the source files actives as falling curves though it sought activators and does not explain the sign; nearly all actives have a fitted effect of over 65% in size
Target sequence (P80244 whole entry, looked up): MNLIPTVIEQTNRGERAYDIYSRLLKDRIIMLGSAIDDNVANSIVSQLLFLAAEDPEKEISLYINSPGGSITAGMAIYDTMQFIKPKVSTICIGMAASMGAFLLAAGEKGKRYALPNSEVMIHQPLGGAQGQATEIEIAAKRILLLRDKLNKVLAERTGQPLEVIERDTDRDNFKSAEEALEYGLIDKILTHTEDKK
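Purified B. subtilis ClpP, 10 microg/mL final in Tris/HCl pH8 with KCl, BSA, glycerol and Tween-20, cleaved an Abz/nitrotyrosine-quenched decapeptide. Fluorescence (ex 320, em 430) was read at 0 and 20 min at room temperature. Delta was normalized to 5.8 microM ADEP and DMSO/no-enzyme controls.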
USP2a block: blocks human ubiquitin-specific protease USP2a; O75604; USP2 core, Ub-CHOP2 coupled fluorogenic reporter, 485/531; Potency, µM (highest dose often 38.3 µM), inactives show at the highest dose activity change, negative = inhibition, hits mostly inhibitors; 330,000 compounds, 0.01% hits;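 also: potency is read from the fitted curve at half-maximal effect; plate controls were DMSO wells for no effect and full inhibition by NEM control for full effect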
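USP2 core (10nM final) preincubated 30min RT with compound in 20mM Tris-HCl pH 8.0, 2mM CaCl2, 2mM beta-mercaptoethanol, 0.05% CHAPS; 25nM Ub-CHOP2 plus 25nM reporter substrate added, fluorescence (Ex485/Em531) read after 60min.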
Pin1 inh: blocks the human prolyl isomerase Pin1; Q13526; Pin1 FP peptide displacement, HiFluor488, 10 min; Potency, µM (top dose mostly 115 µM), for inactives: at the highest dose activity, negative = inhibition, hits mostly inhibitors; 390,000 compounds, 0.009% hits; AID 504891; active = well fitted inhibition curve with a large enough effect in the polarisation, with a control signal flat, not every such curve was filed as active; inconclusive = small, poorly fitted or top-dose-only effect, or effect the other way, or a change in a side signal; inactive = no such curve, though single readings can be large or run the other way; the % refers to the polarisation; also: potency is read from the fitted curve at half-maximal effect; % is scaled to controls: 0 for no effect and ±100 for the full control effect
Target sequence (Q13526 whole entry, looked up): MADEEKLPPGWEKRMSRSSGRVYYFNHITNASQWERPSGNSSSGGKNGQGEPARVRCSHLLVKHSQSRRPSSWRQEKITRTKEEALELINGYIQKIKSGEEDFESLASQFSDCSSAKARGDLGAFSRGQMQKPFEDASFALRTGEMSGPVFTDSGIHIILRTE
IL2 activator: activates IL-2 in a cell-based reporter assay; IL-2 activation reporter assay, cell-based qHTS; stimulated with anti-CD3/CD4/CD28 beads; in transgenic mouse T cells; activation, % (series mostly up to about 46 µM); 360,000 compounds, 0.065% hits; AID 652025; in the data active = activation above about 50%; inconclusive = mostly about 30% to 49%; also: 0% is about no effect
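Unstimulated transgenic mouse T cells, 750 per well, received compound and, after 60 minutes, anti-CD3/anti-CD4 bead plus anti-CD28 stimulation. EGFP and DsRed were quantified after 18 hours.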
PKM2 activator: activators of human pyruvate kinase M2; 260,000 compounds, 0.34% hits; Potency, µM (titrated, usually from 57.5 µM), inactives show top-dose activation, most hits filed as activators; purified PKM2, Kinase-Glo ATP luminescence, activation; response scale: 0% is enzyme alone, no compound; also: potency is read from the fitted curve at half-maximal effect; % is scaled to controls: 0 for no effect and ±100 for the full control effect; nearly all actives have a fitted effect of over 55% in size
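hPK-M2, >95% pure; 0.1 mM ADP / 0.5 mM PEP final; imidazole pH7.2 buffer w/ 7 mM MgCl2, 50 mM KCl; 1 h RT; Kinase-Glo lum. Intermediate enzyme activity for dual inhibitor/activator qHTS.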
a7 integrin act: activates integrin-mediated alleviation for muscular dystrophy; 350,000 compounds, 0.064% hits; alpha7betagal myoblasts, beta-gal FDG fluorescence, 48 h; Potency, µM (top dose mostly 38.3 µM), for inactives: top-dose activation, most hits filed as activators;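 also: potency is read from the fitted curve at half-maximal effect; 100% = response of the positive control SU9516; nearly all actives have a fitted effect of over 60% in size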
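Alpha7betagal+/- myoblasts (passage 13) were plated 16-24 hr, then exposed to compounds (1:260 dilution of DMSO stock) for 48 hours at 37C. After MPER lysis, β-galactosidase reporter activity was read as FDG fluorescence (ex 480/em 540) after 30 minutes.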
Active calls of the source: *; [ ] = dose if it differs, or a comment. An excerpt weighted towards active compounds, which were near 1.9% of everything screened. Unless noted, calls follow the shape of the dose curve; as a rule, active = well fitted curve in the direction sought with a large enough effect; inconclusive = small, poorly fitted or top-dose-only effect, or another doubt; inactive = no such curve, though single readings can be large; an effect the other way counts as inactive or inconclusive.

Screening CCOC(=O)c1snc(C(=O)NC2CCCCC2)c1N returned ClpP mod inconclusive, USP2a block -1%, Pin1 inh -13%, IL2 activator 3, PKM2 activator -2% and a7 integrin act 9%.
Screening COc1ccc(/C=N/n2c(N)c(S(=O)(=O)c3cccs3)c3nc4ccccc4nc32)cc1OC returned ClpP mod 13µM*, USP2a block 0%, Pin1 inh 0%, IL2 activator -2, PKM2 activator 4% and a7 integrin act 12%.
CCN1CCN(CCC(=O)Nc2cc(OC)cc(OC)c2)CC1 was read as ClpP mod 28µM*, USP2a block 1%, Pin1 inh 6%, IL2 activator -1, PKM2 activator 1% and a7 integrin act -9%.
For COc1ccc2nc(C)c3cc(C)oc3c2c1 the results were ClpP mod -8%, USP2a block 3%, Pin1 inh 13%, IL2 activator 1, PKM2 activator -10% and a7 integrin act 2%.
Screening CCC(=O)N/C(N)=N/c1nc(C)c2cc(OC)ccc2n1 returned ClpP mod 3.2µM*, USP2a block 1%, Pin1 inh -5%, IL2 activator 0, PKM2 activator 2% and a7 integrin act -21%.
`COc1cc(NC(=O)CSc2nnc3c(n2)[nH]c2ccc(OC)cc23)cc(OC)c1` gave ClpP mod 1% and Pin1 inh -5%.
For Cc1ccc2nc(N3CCN(c4cccc(C)c4C)CC3)c3nncn3c2c1 the results were ClpP mod -4% and Pin1 inh 1%.
Screening O=C(Nc1ccccn1)c1ccc(C(=O)c2ccccc2)cc1 returned USP2a block -1%, Pin1 inh 1%, IL2 activator 2 and a7 integrin act -9%.
For Cc1cc(C(F)(F)F)c2c(C)nn(-c3ccccc3)c2n1 the results were ClpP mod 28µM*, Pin1 inh -11%, IL2 activator 0 and a7 integrin act 25%.
`Cn1cc(S(=O)(=O)c2ccccc2)c(=O)c2cc(F)c(N3CCOCC3)cc21` gave ClpP mod 28µM*, USP2a block 4%, Pin1 inh 2%, IL2 activator -1 and a7 integrin act inconclusive.
Screening COc1ccc(CC(=O)NO)cc1OC returned ClpP mod 1%.
Screening COc1cccc(C2c3c(ncn(-c4ccc(Br)cc4)c3=N)Oc3ccc4ccccc4c32)c1 (stereo unspecified) returned Pin1 inh 64%.
Screening COc1ccc2[nH]c(=O)c(CN(Cc3ccco3)Cc3nnnn3Cc3ccccc3)cc2c1 returned ClpP mod 25µM*, USP2a block inconclusive, Pin1 inh 14%, IL2 activator 1, PKM2 activator -4% and a7 integrin act -44%.
`O=c1[nH]c(=O)n(Cc2ccccc2)c2nc(-c3ccco3)cc(C(F)(F)F)c12` gave ClpP mod 14µM*, USP2a block -1%, Pin1 inh 13%, IL2 activator 1, PKM2 activator 2% and a7 integrin act 13%.
For COCCCNC(=O)c1cn(CC(C)C)c(=O)c2c1c1ccccc1n2C the results were ClpP mod 32µM*, USP2a block 1%, Pin1 inh 0%, IL2 activator -2, PKM2 activator 0% and a7 integrin act 15%.
For COc1cc(OC)c(NC(=O)c2nn(C)c3c2COc2ccccc2-3)cc1Cl the results were ClpP mod -16% and Pin1 inh 10%.
COC(=O)c1c(NC(=O)CSc2nnc3ccccn23)sc2c1CCC2 was read as ClpP mod 28µM*, USP2a block 1%, Pin1 inh -2%, IL2 activator -3, PKM2 activator -6% and a7 integrin act 3%.
`COc1ccc(N2CCN(C(=O)CSc3ncccc3-c3nc4ccccc4[nH]3)CC2)cc1` gave ClpP mod 25µM*, USP2a block 2%, Pin1 inh 16%, IL2 activator 3, PKM2 activator -1% and a7 integrin act 2%[7.66 µM].
`NS(=O)(=O)c1ccc(NCC2COc3ccccc3O2)c([N+](=O)[O-])c1` (stereo unspecified) gave USP2a block 3%, Pin1 inh 0%, IL2 activator 0, PKM2 activator 20µM* and a7 integrin act inconclusive.
For CCOC(=O)c1cc(-c2nnc(-c3ccc(Oc4ccccc4)cc3)o2)c(C)nc1C the results were ClpP mod 3.2µM*, USP2a block 2%, Pin1 inh 7%, IL2 activator -4, PKM2 activator 0% and a7 integrin act 1%.
COc1ccc(C(O)c2nc(/C=C/c3ccc(C(F)(F)F)cc3)cs2)cc1 (stereo unspecified) was read as ClpP mod 25µM* and IL2 activator 0.
Screening C=CCn1c(SCC)nc2ccccc2c1=O returned ClpP mod -4% and Pin1 inh 1%.
For CNC(=S)N1N=C(c2ccc(C)cc2)CC1c1ccc(OC)cc1 (stereo unspecified) the results were ClpP mod 1%, USP2a block 0%, Pin1 inh 7%, IL2 activator -1, PKM2 activator 22µM* and a7 integrin act -7%.
`CC(=O)N(c1cccc(C)c1)C1SC(=O)N(c2ccccc2)C1=O` (stereo unspecified) gave ClpP mod 1%, USP2a block 2%, Pin1 inh 1%, IL2 activator 1, PKM2 activator 0.4µM* and a7 integrin act -18%.
Screening COc1cccc(C2CC(c3cccs3)=NN2C(=O)CSc2nc3ccccc3o2)c1OC (stereo unspecified) returned ClpP mod 8.9µM*, USP2a block 4%, Pin1 inh 2%, IL2 activator -3, PKM2 activator 0% and a7 integrin act 2%.
`CCc1cccc(NC(=O)COC(=O)c2ccccc2OCc2ccccc2Br)c1` gave ClpP mod -10%.
Screening COc1ccc(C=O)cc1COc1ccc(NC(C)=O)cc1 returned Pin1 inh 2%.
For C=C1CCN(C(Cc2ccccc2)C(=O)O)S(=O)(=O)c2ccccc21 (stereo unspecified) the results were Pin1 inh -7%.

Screens (PubChem)
